From article PMC7826789 (International Journal of Molecular Sciences, 2021)

Assays:
Conditions in all cases: Compound Concentration (nM):1000
[1] = system: TBK1
[2] = system: TEC
[3] = system: TESK1
[4] = system: TGFBR1
[5] = system: TGFBR2
[6] = system: TIE1
[7] = system: T1, TIE2
T1 construct: gene TEK

[8] = system: TLK1
[9] = system: TLK2
[10] = system: TNIK
[11] = system: TNK1
[12] = system: TNK2
[13] = system: TNNI3K
[14] = system: T2, TRKA
T2 construct: gene NTRK1

[15] = system: T3, TRKB
T3 construct: gene NTRK2

[16] = system: T4, TRKC
T4 construct: gene NTRK3

[17] = system: TRPM6
[18] = system: TSSK1B
[19] = system: TSSK3
[20] = system: TTK
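Also: KINOMEscan scanMAX binding as percent activity remaining versus control; lower means stronger binding.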

Structure (SMILES)	Percent Control [1]	Percent Control [2]	Percent Control [3]	Percent Control [4]	Percent Control [5]	Percent Control [6]	Percent Control [7]	Percent Control [8]	Percent Control [9]	Percent Control [10]	Percent Control [11]	Percent Control [12]	Percent Control [13]	Percent Control [14]	Percent Control [15]	Percent Control [16]	Percent Control [17]	Percent Control [18]	Percent Control [19]	Percent Control [20]
COc1cc(C=NNc2ncnc3c2cnn3-c2ccccc2)ccc1O [GW513184X]	95%	90%	100%	79%	100%	74%	65%	100%	100%	84%	67%	100%	84%	66%	100%	99%	100%	98%	100%	100%
NS(=O)(=O)c1ccc(Nc2ncc(-c3ccccc3)o2)cc1 [GW572399X]	100%	99%	100%	100%	100%	100%	100%	63%	47%	52%	100%	100%	100%	55%	72%	78%	100%	100%	100%	78%
CC1=C(C(=O)Nc2ccc3[nH]ncc3c2)C(c2ccc(Cl)c(Cl)c2)CC(=O)N1 (stereo not shown) [GSK299115A]	92%	92%	100%	100%	100%	90%	100%	84%	90%	100%	82%	79%	100%	72%	97%	68%	87%	93%	77%	89%
COc1cc(N2CCN(C(C)C)CC2)ccc1Nc1nc(Nc2ccc(F)cc2C(=O)NC[C@@H](O)CO)c2cc[nH]c2n1 [GSK1392956A]	100%	100%	92%	100%	100%	100%	100%	83%	92%	72%	18%	67%	100%	86%	91%	89%	82%	42%	83%	4.9%
COc1cc2ncnc(Nc3ccc4c(cnn4Cc4ccccc4)c3)c2cc1OC.Cl [GW282449A]	100%	83%	100%	100%	100%	100%	100%	100%	100%	100%	100%	77%	100%	100%	100%	100%	87%	100%	100%	96%
NS(=O)(=O)c1ccc(N/N=C2\C(=O)Nc3ccc(Cl)cc32)cc1 [GW280670X]	100%	100%	100%	100%	100%	100%	100%	100%	100%	47%	100%	100%	100%	43%	94%	89%	100%	100%	100%	40%
COc1cccc(-n2ncc3c(N/N=C/c4ccncc4)ncnc32)c1 [GW784752X]	100%	100%	85%	36%	100%	100%	100%	89%	93%	97%	88%	100%	51%	65%	73%	85%	89%	100%	90%	88%
COc1cc2ncn(-c3cc(O[C@H](C)c4ccccc4Cl)c(C(N)=O)s3)c2cc1OC [GSK237701A]	80%	100%	100%	72%	100%	13%	97%	96%	98%	99%	82%	58%	100%	31%	51%	59%	89%	74%	39%	82%
NS(=O)(=O)c1ccc(N/N=C2\C(=O)Nc3ccc(C(=O)NCc4ccncc4)cc32)cc1 [GW300657X]	33%	100%	100%	100%	100%	85%	100%	71%	75%	82%	100%	100%	96%	7.6%	21%	37%	89%	100%	89%	5.5%
COC(=O)Nc1nc2ccc(Oc3ccc(NC(=O)Nc4cc(C(F)(F)F)ccc4F)cc3)cc2s1.Cl [GW693917A]	69%	78%	77%	100%	92%	3.1%	0.6%	87%	100%	74%	37%	95%	61%	4.8%	6.2%	4.5%	73%	92%	82%	80%
Cl.O=S1CCN(Cc2ccc(-c3ccc4ncnc(Nc5ccc(OCc6ccccc6)c(F)c5)c4c3)o2)CC1 [GW576924A]	100%	100%	100%	100%	100%	100%	100%	100%	100%	100%	100%	100%	100%	100%	100%	100%	92%	90%	100%	100%
Cl.O=C(Nc1ccc(Oc2ccc3[nH]c(NC(=O)c4ccccc4)nc3c2)cc1)Nc1cc(C(F)(F)F)ccc1F [GW709042A]	88%	100%	96%	100%	100%	2.3%	7.5%	100%	86%	100%	66%	100%	55%	27%	35%	29%	100%	100%	100%	87%
CCc1ccc(Oc2nccc(-c3c(-c4ccc(F)cc4)ncn3C3CCNCC3)n2)cc1 [SB-242719]	65%	100%	99%	96%	100%	100%	100%	91%	100%	66%	80%	82%	100%	86%	98%	98%	100%	99%	90%	80%
O=C(Nc1n[nH]c2nc(-c3ccc(O)cc3)c(Br)cc12)C1CC1 [SB-725317]	86%	100%	100%	100%	100%	100%	100%	100%	100%	72%	100%	100%	100%	65%	100%	100%	100%	100%	100%	97%
CN1CCN(C(=O)c2ccc(NC(=O)Nc3ccc(N(C)c4ccnc(Nc5ccc(CS(C)(=O)=O)cc5)n4)cc3)cc2)CC1.Cl [GW830263A]	55%	100%	100%	88%	26%	8.3%	41%	86%	100%	23%	6.7%	6.5%	92%	7.1%	11%	2%	91%	96%	75%	61%
C[C@@H](Oc1cc(-n2cnc3ccc(OC4CCN(C)CC4)cc32)sc1C(N)=O)c1ccccc1Cl [GSK579289A]	67%	99%	72%	100%	100%	52%	69%	81%	77%	75%	76%	86%	100%	49%	82%	91%	88%	71%	100%	69%
CCS(=O)(=O)c1ccc(OC)c(Nc2ncc(-c3cccc(OC)c3)o2)c1 [GW580509X]	100%	100%	100%	81%	46%	49%	100%	100%	99%	75%	30%	100%	100%	16%	46%	67%	100%	100%	100%	90%
Cl.O=C(O[C@H]1CN[C@H](C#Cc2cc3ncnc(Nc4ccc5c(cnn5Cc5ccccc5)c4)c3s2)C1)N1CCOCC1 [GSK200398A]	100%	100%	96%	97%	100%	100%	100%	80%	72%	96%	99%	97%	55%	70%	87%	95%	96%	100%	93%	100%
COc1ccc2cc(-c3c(-c4ccncc4)nc(-c4ccc(S(C)(=O)=O)cc4C)n3C)ccc2c1 [SB-633825]	65%	66%	91%	9.7%	86%	3.8%	2.4%	94%	100%	54%	57%	61%	100%	73%	70%	60%	71%	74%	57%	91%
O=C1Nc2ccc(C(=O)c3ccco3)cc2C1=Cc1cc(Cl)c(O)c(Cl)c1 [GW406108X]	40%	100%	100%	99%	58%	100%	100%	94%	97%	24%	79%	100%	100%	33%	75%	61%	95%	100%	87%	30%
